# Most compounds without a hit are left out; they make up all but 3.2% or so of the library.
# aDG glyco up – alpha-DG glycosylation activation; Pro5-aDG cells, alpha-DG glycosylation AlphaScreen (IIH6); 0% Pro5, 100% B10-LARGE cell signal; activation, % at 10 µM; 360,000 tested, 0.22% active; AID 624168;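 active = activation of at least 8% versus controls, or a plate z-score of at least 8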;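 also: Pro5 are CHO cells carrying HIG-tagged alpha-DG that lacks glycosylation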
# FAS-TE inh – inhibitors of human fatty acid synthase thioesterase domain; P49327; recombinant FAS-TE, OMFH fluorogenic substrate, fluorescence endpoint; inhibition, % at 15 µM; 360,000 tested, 0.67% active; AID 602261;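 active = compounds whose normalised, plate-corrected inhibition of enzyme fluorescence in the single-dose primary screen is 50% or more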
# Target sequence (P49327 whole entry, looked up, the tested form may be a part): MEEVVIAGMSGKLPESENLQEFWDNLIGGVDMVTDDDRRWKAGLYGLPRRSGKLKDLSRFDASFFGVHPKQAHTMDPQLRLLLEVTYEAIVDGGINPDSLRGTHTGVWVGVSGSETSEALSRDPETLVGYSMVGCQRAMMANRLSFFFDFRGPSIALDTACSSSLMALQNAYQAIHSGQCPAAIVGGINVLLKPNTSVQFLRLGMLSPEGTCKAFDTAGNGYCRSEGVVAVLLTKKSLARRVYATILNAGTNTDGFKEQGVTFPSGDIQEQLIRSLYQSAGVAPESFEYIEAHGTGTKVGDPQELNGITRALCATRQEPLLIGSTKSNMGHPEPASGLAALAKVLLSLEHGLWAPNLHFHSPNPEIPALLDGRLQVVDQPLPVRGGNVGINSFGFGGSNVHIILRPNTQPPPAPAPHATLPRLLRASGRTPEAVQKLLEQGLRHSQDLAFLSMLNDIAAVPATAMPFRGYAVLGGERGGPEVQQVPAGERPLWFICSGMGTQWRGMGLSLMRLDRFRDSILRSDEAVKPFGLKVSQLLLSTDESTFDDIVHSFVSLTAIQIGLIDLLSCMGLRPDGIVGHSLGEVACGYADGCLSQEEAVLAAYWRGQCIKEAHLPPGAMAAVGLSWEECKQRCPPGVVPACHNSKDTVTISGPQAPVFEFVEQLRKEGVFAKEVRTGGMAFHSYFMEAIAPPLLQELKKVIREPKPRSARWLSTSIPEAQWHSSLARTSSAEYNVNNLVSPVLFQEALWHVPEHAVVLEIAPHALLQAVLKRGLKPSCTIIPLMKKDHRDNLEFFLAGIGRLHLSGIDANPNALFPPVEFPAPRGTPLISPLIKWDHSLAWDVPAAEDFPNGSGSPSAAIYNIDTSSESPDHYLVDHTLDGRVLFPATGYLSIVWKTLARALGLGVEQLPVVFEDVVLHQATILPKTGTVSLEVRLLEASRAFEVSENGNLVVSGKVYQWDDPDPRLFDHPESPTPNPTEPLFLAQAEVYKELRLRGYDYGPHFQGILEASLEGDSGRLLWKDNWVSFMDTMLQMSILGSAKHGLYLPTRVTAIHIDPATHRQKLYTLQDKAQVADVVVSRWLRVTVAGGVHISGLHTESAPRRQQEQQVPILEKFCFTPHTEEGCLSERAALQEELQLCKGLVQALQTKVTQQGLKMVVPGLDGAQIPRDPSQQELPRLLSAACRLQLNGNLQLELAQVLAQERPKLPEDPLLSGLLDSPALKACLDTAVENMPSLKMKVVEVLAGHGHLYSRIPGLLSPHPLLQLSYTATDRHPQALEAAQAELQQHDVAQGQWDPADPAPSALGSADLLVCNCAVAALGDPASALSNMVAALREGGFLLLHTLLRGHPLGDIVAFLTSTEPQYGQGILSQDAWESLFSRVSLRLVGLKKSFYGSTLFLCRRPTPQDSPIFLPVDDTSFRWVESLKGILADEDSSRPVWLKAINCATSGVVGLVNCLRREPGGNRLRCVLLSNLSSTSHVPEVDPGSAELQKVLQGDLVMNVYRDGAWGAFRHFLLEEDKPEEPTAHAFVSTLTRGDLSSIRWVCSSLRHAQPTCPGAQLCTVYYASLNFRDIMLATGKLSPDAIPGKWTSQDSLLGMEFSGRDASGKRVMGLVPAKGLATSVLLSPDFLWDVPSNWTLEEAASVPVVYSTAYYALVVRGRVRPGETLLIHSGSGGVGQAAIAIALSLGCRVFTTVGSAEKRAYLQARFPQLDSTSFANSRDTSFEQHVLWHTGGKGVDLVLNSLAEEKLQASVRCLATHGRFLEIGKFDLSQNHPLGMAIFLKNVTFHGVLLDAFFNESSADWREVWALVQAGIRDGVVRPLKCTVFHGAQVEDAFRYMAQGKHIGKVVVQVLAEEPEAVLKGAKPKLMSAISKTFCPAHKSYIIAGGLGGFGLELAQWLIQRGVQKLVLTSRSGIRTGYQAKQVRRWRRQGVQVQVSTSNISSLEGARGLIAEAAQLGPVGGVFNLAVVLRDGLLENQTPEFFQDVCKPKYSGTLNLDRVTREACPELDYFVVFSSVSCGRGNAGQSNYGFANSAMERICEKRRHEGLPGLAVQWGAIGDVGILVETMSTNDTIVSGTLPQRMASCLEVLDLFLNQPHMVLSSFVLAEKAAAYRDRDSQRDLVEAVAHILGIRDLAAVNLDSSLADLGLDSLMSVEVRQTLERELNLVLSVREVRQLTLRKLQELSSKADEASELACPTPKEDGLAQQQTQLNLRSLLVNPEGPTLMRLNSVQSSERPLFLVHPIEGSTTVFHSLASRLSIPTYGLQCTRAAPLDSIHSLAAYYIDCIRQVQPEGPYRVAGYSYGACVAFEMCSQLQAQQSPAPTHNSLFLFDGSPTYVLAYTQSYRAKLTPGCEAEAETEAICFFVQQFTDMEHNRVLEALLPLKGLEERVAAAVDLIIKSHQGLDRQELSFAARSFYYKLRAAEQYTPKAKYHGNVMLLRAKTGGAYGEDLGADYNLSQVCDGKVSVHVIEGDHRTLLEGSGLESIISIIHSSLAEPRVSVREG
# PfG6PD inh – PfG6PD (Plasmodium falciparum) enzyme inhibition | PfGluPho enzyme, NADPH resazurin-diaphorase fluorescence | inhibition, % at 20 µM | 350,000 tested, 0.78% active | AID 504690;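 active = inhibition reaching at least a set limit at 20 µM in the primary screen, cut at about 59% in these data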
# CRFBP-R2 agonist – agonists of human CRF-binding protein/CRF-R2 receptor complex | HEK293 CRF-R2/CRF-BP, calcium dye fluorescence (FLIPR); percent of saturating CRF peptide response | activation, % at 13.2 µM | 350,000 tested, 0.46% active | AID 588473;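 active = activation of at least 50%, plus an integration ratio under a set limit after plate pattern correction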
# CRFR2-BP antag – CRF-BP/CRF-R2 complex antagonism. HEK293 CRF-R2/CRF-BP, CRF-induced calcium fluorescence. inhibition, % at 11.8 µM. 350,000 tested, 0.59% active;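 active = inhibition of the ligand-induced calcium signal above about 50% at the single tested concentration, limit read from the data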
# Cardio protect – myocardial damage modulation in H9c2 cells; H9c2 cardiomyocytes, H2O2 injury protection, ATPLite, 2 h; protection from H2O2 cell death, % at 20 µM; 360,000 tested, 0.63% active; AID 588492;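 active = compounds giving at least 50% protection of heart cells from peroxide-induced death in the single-dose screen, raw or plate-pattern-corrected value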
# Numbers stand for hits; – = inactive; · = not tested or not shown.
SMILES,aDG glyco up,FAS-TE inh,PfG6PD inh,CRFBP-R2 agonist,CRFR2-BP antag,Cardio protect
CCOc1ccc(NC(=O)CSc2nc(=O)n(CCCN3CCOCC3)c3c2CCC3)cc1,–,–,–,–,–,–
COc1ccc(OC)c(/C=C/c2ccnc3ccccc23)c1,–,–,–,–,–,–
COC(=O)c1[nH]c2ccccc2c1NC(=O)CNC1CCCCC1,–,–,–,–,–,85.9
Cc1cccc(/N=C/c2c(O)ccc3oc4c(c23)CCCC4)n1,–,–,–,–,–,75.4
Cc1ccc(S(=O)(=O)NC(C(=O)Oc2cc3oc(=O)cc(C)c3cc2Cl)C(C)C)cc1 (stereo unspecified),–,–,–,–,–,–
Cc1ccc(NC(=O)c2ccccc2NS(=O)(=O)c2ccc(Cl)s2)cc1S(=O)(=O)N1CCOCC1,–,–,–,–,87.3,–
Cc1ccc(/C=N/n2c(-c3cccc(Cl)c3)n[nH]c2=S)o1,–,–,–,–,83,–
CCOc1ccccc1C(=O)N/N=C/c1cccc2cccnc12,–,–,–,–,–,86.2
Cc1ccc(NC(=O)CSc2ccc(-c3ccccn3)nn2)cc1,–,–,–,–,–,53.5
CCc1nnc(NC(=O)CCC(=O)N2CCN(Cc3cc(Cl)ccc3OC)CC2)s1,–,–,–,–,105.8,–
COCCN1CC(=O)N(c2cccc(C)c2C)C(c2ccc(Cl)cc2)C1=O (stereo unspecified),–,–,–,–,56,–
CCn1cc(C(=O)NCc2cccc(F)c2)c(=O)c2cc(F)c(N3CCN(C(=O)c4ccco4)CC3)cc21,–,–,–,–,–,55
Nc1ccc(/C=C/C(=O)c2ccco2)cc1,–,–,–,80.8,–,–
O=C1[C@H]2[C@@H](c3ccc(F)cc3)N3C(=O)N(c4ccccc4)C(=O)[C@@]3(Cc3ccc(Cl)cc3)[C@H]2C(=O)N1C1CCCCC1,–,94,–,–,–,–
CCOc1ncccc1C(=O)NCC(c1ccco1)N1CCCCC1 (stereo unspecified),–,–,–,–,–,–
Cc1ccc(NC(=O)CSc2nc3ccccc3c(=O)n2CCCN2CCCCC2)cc1C,8.3,–,–,–,–,–
COc1ccc2c(c1)c(C(=O)O)c(C)n2-c1ccc(Cl)cc1,–,–,–,–,105.5,–
O=C(COC(=O)c1ccc([N+](=O)[O-])s1)Nc1cccc(S(=O)(=O)NC2=NCCCCC2)c1,–,–,–,–,68,–
CCCN(CC(=O)Nc1ccccc1C)C(=O)c1ccc(N2CCCC2=O)cc1,–,–,–,–,–,–
CCOc1ccc(S(=O)(=O)N2CCN(Cc3ccc4c(c3)OCO4)CC2)cc1OCC,–,–,–,–,–,–
COc1ccc(CCC(=O)Nc2cc([N+](=O)[O-])ccc2OC)cc1,–,–,–,–,–,–
CN(C)c1ccc(C=C2C=Cc3ccccc32)cc1,–,–,–,–,–,–
COC(=O)[C@]1(Cc2ccccc2)N[C@H](CN(C)C(=O)c2ccc(F)cc2)[C@@H]2C(=O)N(C)C(=O)[C@@H]21,–,–,–,–,–,–
O=C1CC(c2cccc(F)c2)SC(N(c2ccccc2)c2ccccc2)=N1 (stereo unspecified),–,–,–,–,84.9,–
O=C1c2ccccc2C(=O)N1CCCCSc1nc2ccccc2c(=O)n1CCCN1CCOCC1,–,–,–,–,–,59
SMILES,aDG glyco up,FAS-TE inh,PfG6PD inh,CRFBP-R2 agonist,CRFR2-BP antag,Cardio protect
COc1ccc(C(=O)C(c2ccccc2)N2CCOCC2)cc1 (stereo unspecified),–,–,–,–,–,–
CCOc1ccc(OCCNC(=O)C(NC(=O)c2c(F)cccc2F)C(C)C)cc1 (stereo unspecified),–,–,–,–,–,–
NC(=O)c1ccsc1NC(=O)COC(=O)[C@@H]1CCCN1C(=O)c1cccs1,–,–,–,–,–,–
CCN(CC(=O)Nc1ccc(OC)cc1)C(=O)c1ccc2[nH]c3c(c2c1)CC(C)CC3 (stereo unspecified),–,–,–,–,–,–
COc1cccc(C(=O)Nc2cccc(-c3nnc(-c4ccco4)o3)c2)c1,–,–,–,–,–,113
CCN(c1cccc(C)c1)c1nc2ccsc2c(=O)s1,–,–,–,–,69.9,–
Cc1cc(C)c2nc3nc(C)c(C)cc3c(N)c2c1,–,–,–,71,111,–
Cc1ccc(O)c(-c2cc(-c3ccc(F)cc3)no2)c1,–,–,–,–,–,–
O=C(O)C(=O)/C(=C\c1cccc2ccccc12)c1ccc2ccccc2n1,–,–,–,96,–,–
Cc1nn(-c2ccccc2)c(Cl)c1/C=N/NC(=O)c1cccc(S(=O)(=O)N2CCCC2)c1,–,–,–,–,–,–
COc1ccc(NC(=O)c2cccnc2SC)cc1S(=O)(=O)N1CCCCC1,–,–,–,–,–,–
CCCN1Cc2cccc(C(=O)NCc3ccc4c(c3)OCO4)c2C1=O,–,–,–,–,–,–
O=c1[nH]c2cc(F)ccc2c2ccc(F)cc12,–,–,–,–,–,62
Cc1nc2ccc(Br)cn2c1C(=O)N/N=C\c1ccc(C(C)C)cc1,–,–,–,–,–,–
c1ccc2c(c1)CCCN2c1nc2ccccc2n2cnnc12,–,–,–,–,–,53.8

# High-throughput results (PubChem BioAssay)
